{
  "source": "PubChem BioAssay AID651815",
  "about": "(National Center for Advancing Translational Sciences (NCATS), 2012)",
  "note": "Out of some 2,100 compounds screened, about 1,100 (52%) were called active. Roughly 29% stayed inconclusive and do not appear here. The set was probably picked from earlier hits. The list shows a part of the results. Unmarked numbers belong to inactive results. The call rests on the fitted dose curve; in most records, active means well fitted inhibition curve with a large enough effect; inconclusive means small, poorly fitted or top-dose-only effect; inactive means no such curve, though single readings can be large or run the other way. On the % scale 0 is the no-effect control and ±100 the full control effect; potency means the concentration at half of the fitted maximal effect.",
  "data": [
    {"molecular_target": "DNA dC->dU-editing enzyme APOBEC-3F (Homo sapiens) (UniProt Q8IUX4)", "sequence (Q8IUX4 whole entry, looked up)": "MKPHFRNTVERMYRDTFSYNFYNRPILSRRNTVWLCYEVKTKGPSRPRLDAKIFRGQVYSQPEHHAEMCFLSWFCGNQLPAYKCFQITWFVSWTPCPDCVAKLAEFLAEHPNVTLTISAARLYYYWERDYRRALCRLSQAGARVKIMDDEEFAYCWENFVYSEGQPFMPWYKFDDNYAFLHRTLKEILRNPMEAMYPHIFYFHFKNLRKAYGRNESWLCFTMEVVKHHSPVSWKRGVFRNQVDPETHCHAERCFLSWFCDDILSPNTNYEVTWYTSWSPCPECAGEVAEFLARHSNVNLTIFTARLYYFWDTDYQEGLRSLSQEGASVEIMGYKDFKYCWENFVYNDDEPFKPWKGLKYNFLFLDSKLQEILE", "experiment": "qHTS for inhibitors of Vif-A3F interactions: Cherry picks counterscreen; further: nearly all actives have a fitted effect of over 65% in size", "conditions": "HeLa A3F-eYFP/Vif cells, eYFP fluorescence, 24 h; series mostly up to 46.1 µM; activity, negative = inhibitor: at the top concentration", "from_the_text": "The recent discovery and characterization of host restriction factors, which provide a potent defense to invading retroviruses, has provided new targets for antiviral drug development. APOBEC3G (A3G) and APOBEC3F (A3F) are potent cytidine deaminases that block HIV-1 replication; HIV-1 expresses the Vif protein, which counteracts A3G and A3F by binding to them and inducing their proteasomal degradation. The Vif-A3G and Vif-A3F interactions provide two potential targets for development of small molecules which can interfere with the ability of Vif to degrade A3G or A3F. […] To identify inhibitors that can interfere with Vif mediated degradation of A3G and A3F, we have developed Hela cell lines that stably express A3G or A3F tagged with eYFP at the C-terminal end (A3G-eYFP or A3F-eYFP, respectively) and Vif. In the absence of an inhibitor, Vif induces degradation of A3G-eYFP and A3F-eYFP, and the cells are not fluorescent. In the presence of an inhibitor, it is expected that Vif will be unable to degrade A3G-eYFP and/or A3F-eYFP, resulting in an increase in yellow fluorescence. In this counterscreen assay, Vif A3F was screened against the cherry picks ordered from the MLSMR. NIH Chemical Genomics Center [NCGC] NIH Molecular Libraries Probe Centers Network [MLPCN] MLPCN Grant: MH093245 Assay Submitter (PI): Vinay Pathak, National Cancer Institute\nA3F-Vif cells were harvested from T225 flask and resuspended in phenol free OPTI-MEM medium with 5% FBS. Then 5 uL of 140,000 cells/mL resuspended cells was dispensed into each well of low base Aurora COC 1,536-well plates (black walled, clear bottom) using a Multidrop Combi dispenser. After overnight culture at 37 deg C with 5% CO2, a total of 23 nL of compounds at 5 selected concentrations from the NPC or positive control (2 mM stock of MG132) in DMSO was transferred to each well of the assay plate using a pintool (Kalypsys, San Diego, CA), and the plates were further incubated at 37 deg C with 5% CO2 for 24 hours. After that, the plates were measured on Acumen Explorer (TTP Lab Tech). The fluorescence was detected by 488 nm/Ex and […].", "values": [
      {"smiles": "CCCCn1c(O)c(C(=O)/C=C/c2c[nH]c3ccccc23)c(=O)[nH]c1=O", "Potency": "17.7 µM (active)"},
      {"smiles": "CCN(CC)c1ccc(/C=C2\\C(=O)NC(=S)N(C)C2=O)o1", "Potency": "0.559 µM (active)"},
      {"smiles": "COc1ccc(-n2cnc3cc(C(=O)N4CCC5(CC4)OCCO5)ccc32)cc1", "Potency": "17.7 µM (active)"},
      {"smiles": "Cc1cc(N2CCCC2)ccc1C=C(C#N)C#N", "Potency": "20.6 µM (active)"},
      {"smiles": "CN1C(=O)C(=Cc2ccc(N3CCOCC3)o2)C(=O)N(C)C1=O", "Potency": "6.51 µM (active)"},
      {"smiles": "CCN(CC)c1ccc(N=Cc2c(O)n(Cc3ccccc3)c(=O)[nH]c2=O)cc1", "Potency": "20.6 µM (active)"},
      {"smiles": "COc1cc(C2C(C#N)=C(N)Oc3cc(O)ccc32)cc(OC)c1OC", "note": "(configuration not stated)", "Potency": "3.53 µM (active)"},
      {"smiles": "Cn1cccc1/C=C1\\C(=O)NC(=O)N(Cc2ccccc2Cl)C1=O", "Potency": "13 µM (active)"},
      {"smiles": "O=c1[nH]c(=O)n(Cc2ccccc2Cl)c(O)c1/C=C1/C=CC=N1", "Potency": "18.4 µM (active)"},
      {"smiles": "Cc1cccc(-n2c(/C=C/c3ccc([N+](=O)[O-])o3)nc3ccccc3c2=O)c1", "Potency": "8.2 µM (active)"},
      {"smiles": "O=[N+]([O-])c1ccc(N2CCOCC2)c2c1no[n+]2[O-]", "Potency": "15.8 µM (active)"},
      {"smiles": "CC/C(=N\\NC(=O)c1ccccc1O)c1c(O)n(Cc2ccccc2)c(=O)[nH]c1=O", "Potency": "18.4 µM (active)"},
      {"smiles": "C=CCn1c(O)c(C(C)=Nc2ccc(N(CC)CC)cc2)c(=O)[nH]c1=O", "Potency": "11.2 µM (active)"},
      {"smiles": "CN1C(=O)C(=Cc2ccc(N3CCCCC3)o2)C(=O)N(C)C1=S", "Potency": "3.66 µM (active)"},
      {"smiles": "CN1C(=O)/C(=C\\c2ccc(N3CCCCC3)o2)C(=O)NC1=S", "Potency": "17.7 µM (active)"},
      {"smiles": "N#CC1=C(N)Oc2c(c(=O)sc3ccccc23)C1c1cccnc1", "note": "(configuration not stated)", "Potency": "3.14 µM (active)"},
      {"smiles": "CC(C)c1ccc(N2C(=O)NC(=O)/C(=C/C=C/c3ccco3)C2=O)cc1", "Potency": "14 µM (active)"},
      {"smiles": "CC(C)c1ccc(N2C(=O)NC(=O)/C(=C\\C=C\\c3ccco3)C2=O)cc1", "Potency": "17.7 µM (active)"},
      {"smiles": "Nc1ccc2c3c(cccc13)-c1ccccc1-2", "Potency": "4.61 µM (active)"},
      {"smiles": "COCCCn1c(=O)/c(=C\\c2ccccc2OC(F)F)s/c1=C(/C#N)C(=O)NCCOC", "Potency": "18.4 µM (active)"},
      {"smiles": "CN1C(=O)/C(=C/c2ccc(N3CCCCCC3)o2)C(=O)NC1=S", "Potency": "4.44 µM (active)"},
      {"smiles": "COc1ccc(-n2c(/C=C/c3ccc(O)c(OC)c3)nc3ccccc3c2=O)cc1", "Potency": "16.4 µM (active)"},
      {"smiles": "CCN(CC)c1ccc2c(cc1=O)[C@@H](NC)CCc1cc(OC)c(OC)c(OC)c1-2", "Potency": "1.4 µM (active)"},
      {"smiles": "CCN(CC)c1ccc(N=Cc2c(O)n(CCC3=CCCCC3)c(=O)[nH]c2=O)cc1", "Potency": "16.4 µM (active)"},
      {"smiles": "O=C1NC(=O)N(c2ccc3c(c2)OCO3)C(=O)/C1=C/c1ccc(N2CCCCC2)o1", "Potency": "20.6 µM (active)"},
      {"smiles": "O=Cc1c(C(=O)O)n(Cc2ccc(Cl)cc2)c2ccccc12", "Potency": "13 µM (active)"},
      {"smiles": "Cc1c(Cl)cccc1NC(=O)c1oc2ccc(S(=O)(=O)N3CCC4(CC3)OCCO4)cc2c1C", "Potency": "16.4 µM (active)"},
      {"smiles": "O=C1NC(=O)N(c2ccc3c(c2)OCO3)C(=O)/C1=C\\c1ccc(N2CCCCC2)o1", "Potency": "18.4 µM (active)"},
      {"smiles": "O=c1[nH]c(CN2CC=C(c3ccccc3)CC2)nc2scc(-c3ccccc3)c12", "Potency": "18.4 µM (active)"},
      {"smiles": "Cc1ccc(N2C(=O)NC(=O)/C(=C\\C=C\\c3ccco3)C2=O)cc1C", "Potency": "5.8 µM (active)"},
      {"smiles": "CN1/C(=C\\C=C2C(=O)NC(=O)NC2=O)C(C)(C)c2ccccc21", "Potency": "4.11 µM (active)"},
      {"smiles": "C=C1C(=O)OC2C1CCC(C)C1(O)C=CC(=O)C21C", "note": "(configuration not stated)", "Potency": "5.59 µM (active)"},
      {"smiles": "O=C1NC(=O)N(Cc2ccc(F)cc2)C(=O)/C1=C\\C=C\\c1ccco1", "Potency": "23.1 µM (active)"},
      {"smiles": "CN1CCN(c2ccc(/C=C3\\C(=O)NC(=S)N(c4cccc(Br)c4)C3=O)o2)CC1", "Potency": "23.1 µM (active)"},
      {"smiles": "NC(=Nc1ccccc1)NN=Cc1c[nH]c2ccccc12", "Potency": "3.14 µM (active)"},
      {"smiles": "O=c1c2ccccc2nc(/C=C/c2ccc([N+](=O)[O-])o2)n1-c1ccc(O)cc1", "Potency": "11.2 µM (active)"},
      {"smiles": "Cc1cccc(-n2c(O)c(/C=C/C=Nc3ccccc3)c(=O)[nH]c2=O)c1", "Potency": "4.61 µM (active)"},
      {"smiles": "COC(=O)C1=C(C)N(Cc2ccco2)C(=O)/C1=C\\c1ccc(N(C)C)cc1", "Potency": "6.51 µM (active)"},
      {"smiles": "CC1=CC(=Cc2sc3ccccc3[n+]2C)C=C(C)O1", "Potency": "10.3 µM (active)"},
      {"smiles": "COc1cccc(C2=CC(c3cc(Br)ccc3F)n3nnnc3N2)c1", "note": "(configuration not stated)", "Potency": "1.46 µM (active)"},
      {"smiles": "CCN(CC)c1ccc(C=C2C(=O)N(C)C(=S)N(C)C2=O)o1", "Potency": "0.314 µM (active)"},
      {"smiles": "CCCCNC(=O)/C(C#N)=c1\\s/c(=C\\c2ccccc2OC(F)F)c(=O)n1CCCOC", "Potency": "9.2 µM (active)"},
      {"smiles": "CCC(C)N1C(=O)/C(=C\\c2ccc(N3CCCCCC3)cc2)C(=O)NC1=S", "note": "(configuration not stated)", "activity, negative = inhibitor": "-21.5%"},
      {"smiles": "CCOc1ccc(CNC(=O)c2cccc(Nc3nc4ccccc4n4nnnc34)c2)cc1OC", "Potency": "16.4 µM (active)"},
      {"smiles": "CC(=O)Nc1cccc(-c2ccnc3c2CC(C(=O)NCc2ccco2)O3)c1", "note": "(configuration not stated)", "Potency": "4.44 µM (active)"},
      {"smiles": "COc1ccc(-c2ccc(OC)c(OC)c2OC)cc1", "Potency": "3.96 µM (active)"},
      {"smiles": "CN(C)c1ccc(C(=O)c2ccc(N(C)C)cc2)cc1", "Potency": "0.994 µM (active)"},
      {"smiles": "CCCCn1c(O)c(/C=C2/C=CC=N2)c(=O)[nH]c1=O", "Potency": "12.5 µM (active)"},
      {"smiles": "CCN(CC)c1ccc(/C=C2\\C(=O)NC(=S)N(c3ccc(OC)cc3OC)C2=O)o1", "Potency": "23.1 µM (active)"},
      {"smiles": "COCCCNC(=O)c1c(NC(=O)c2ccco2)n(Cc2ccccc2)c2nc3ccccc3nc12", "activity, negative = inhibitor": "-8.65% [at 36.9 µM]"},
      {"smiles": "CN(C)c1ccc(/C=C/C=C2/C(=O)NC(=O)N(c3ccccc3)C2=O)cc1", "Potency": "23.1 µM (active)"},
      {"smiles": "CC(=O)O[C@@]12CO[C@@H]1C[C@H](OC1OCC(O)C(O)C1O)[C@@]1(C)C(=O)[C@H](O)C3=C(C)[C@@H](OC(=O)[C@H](O)[C@@H](NC(=O)c4ccccc4)c4ccccc4)C[C@@](O)([C@@H](OC(=O)c4ccccc4)C12)C3(C)C", "note": "(some centres not stated)", "Potency": "4.44 µM (active)"},
      {"smiles": "Cc1cccc(CN2CCCC(C(=O)c3cccc(OC(C)C)c3)C2)n1", "note": "(configuration not stated)", "activity, negative = inhibitor": "24.3%"},
      {"smiles": "Cc1cc(N(CCCl)CCCl)ccc1C=Cc1ccncn1", "Potency": "16.4 µM (active)"},
      {"smiles": "COc1ccccc1-n1c(/C=C/c2ccc(O)cc2)nc2ccccc2c1=O", "activity, negative = inhibitor": "38.4%"},
      {"smiles": "Cc1cc(/C=C2\\C(=O)NC(=O)N(c3ccc(Br)cc3)C2=O)c(C)n1C", "activity, negative = inhibitor": "-29.9% [at 36.9 µM]"},
      {"smiles": "Cc1cccc(-n2c(/C=C/c3c(C)[nH]c4ccccc34)nc3ccccc3c2=O)c1", "Potency": "18.4 µM (active)"},
      {"smiles": "CN1C(=O)C(=Cc2ccc(N3CCOCC3)o2)C(=O)N(C)C1=S", "Potency": "8.2 µM (active)"},
      {"smiles": "CCS(=O)(=O)N1N=C(c2cccc(NS(C)(=O)=O)c2)CC1c1ccccc1", "note": "(configuration not stated)", "Potency": "23.1 µM (active)"},
      {"smiles": "Cc1ccccc1-n1c(/C=C/c2ccc(N(C)C)cc2)nc2ccccc2c1=O", "Potency": "4.11 µM (active)"},
      {"smiles": "O=C1NC(=S)SC1=Cc1ccc(N(CCCl)CCCl)cc1", "Potency": "17.7 µM (active)"},
      {"smiles": "CC(=O)OC1C2(CC3N4C(=O)C5(CO)SSC4(CC31O)C(=O)N5C)OC(C)C(C)(C)C2=O", "note": "(configuration not stated)", "Potency": "3.53 µM (active)"}
    ]}
  ]
}
